The panel holds about 83,000 compounds, 20% with a hit somewhere; the sample as a whole holds those more often.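 96-well plates, one dose, 48 hours. Percent growth reported; active if below 10.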 A number with no mark means an inactive call. Activity calls are given as the source filed them.

We go through 39 molecules from PubChem BioAssay (NCI).

The first assay deals with MALME-3M melanoma. The assay can be described thus: NCI-60 one-dose screen, 48 h (100 = growth as untreated, 0 = no growth, -100 = all killed). To be noted: 10 µM unless noted.
On to `NC(N)=Nc1nc2ccccc2o1`, for which the growth is 119%.
As for `CC(C)CC1NC(C)(C)CO1` (stereo not given), the growth was 124%.
The same measure, in the same setting: the result for `COc1cc(/C=N\NC(=O)CN2CCN(c3cc4c(cc3F)c(=O)c(C(=O)N/N=C/c3cc(OC)c(OC)c(OC)c3)cn4C3CC3)CC2)cc(OC)c1OC` reads -15.8% (active); that for `COc1ccc(-c2nc3sc(-c4cc(OC)c(OC)c(OC)c4)nn3c2/C=C2/C(=O)Nc3ccc(F)cc32)cc1`, -48.3% (active).
The same measure, in the same setting: the result for `Nc1cccc(-c2nc3sccn3c2-c2ccnc(NCCNS(=O)(=O)c3ccc(C(F)(F)F)cc3)n2)c1` reads 42.1%; that for `COc1ccc(-c2ccc(-c3ccc(C(=N)N)s3)s2)cc1Cl`, 64.3%.
The same measure, in the same setting: the result for `NC(=O)c1c(NC(=S)Nc2ccc(OC(F)(F)F)cc2)sc2c1CCC1(C2)OCCO1` reads 109%; that for `COc1ccc2[nH]c(C(=O)OCc3ccc4c(Cl)cc(Cl)c(O)c4n3)cc2c1`, -79.9% (active).
As to `CCO/C=N/C1=C(C#N)C(c2ccc(Cl)cc2)c2c(c3ccccc3n(C)c2=O)O1` (stereo not given), the growth was 55.7%.
On the same count and under the same terms, the result for `COc1ccc(S(=O)(=O)Nc2cc(/C=C\c3cc(OC)c(OC)c(OC)c3)cc(OC)c2OC)cc1` reads 81.5%; that for `CCCCNC(=O)Oc1ccc(/C(=C(\C)c2ccccc2)c2ccc(OCCN(CC)CC)cc2)cc1`, 76.1%; that for `COc1ccc(S(=O)(=O)n2cc(C(=O)C(=O)Nc3ccncc3)c3ccccc32)cc1F`, 76.4%.
The same measure, in the same setting: the result for `CC(C)(C)n1cc(-c2ccnc(NCCCNS(=O)(=O)c3ccc(Br)cc3)c2)c(-c2cccc(O)c2)n1` reads -2.04% (active); that for `O=Nc1c(-c2cccc([N+](=O)[O-])c2)nc2ncccn12`, 85.2%; that for `O=C1/C(=C/c2ccc([N+](=O)[O-])cc2)CN(C(=O)CCN2CCC(=NO)CC2)C/C1=C\c1ccc([N+](=O)[O-])cc1`, -20.3% (active).
`CCOC(=O)C1=C(C)NC(C)=C(C(=O)OCC)C1(C)C`: the growth was 111%.
Still for that read-out and setting: the result for `CCCCN(CCCC)C(=N)c1ccnc2ccccc12` reads 98.8%.
Consider `C1=Cc2ccccc2N(c2nnc(-c3ccccc3)o2)c2ccccc21`, for which the growth is 109%.
Still for that read-out and setting: the result for `CCCCCCCCCCCCCCCCCCNC(=O)[C@H]1CSC(c2ccc(OC)cc2O)N1` (stereo not given in full) reads 96.6%.
`COc1ccc(C(=O)c2cc(OC)c3c(c2)OCO3)cc1O`: the growth was 50.7%.
On the same count and under the same terms, the result for `COc1ccc(-c2cc(-c3ccccc3)nc(SCCCC(=O)NO)n2)cc1OC` reads -3.72% (active); that for `CCOC(=O)C1CCNC(=O)C1=O` (stereo not given), 126%; that for `COc1ccc(Nc2[nH]n3c(=O)cc(-c4ccccc4)nc3c2C(=O)Nc2ccc(C)cc2)c(OC)c1`, 91.6%.
Same read-out and setting: the result for `COc1ccc(-c2cn(-c3cccc(C(=O)/C=C/c4cc(OC)c(OC)c(OC)c4)c3)c(=O)[nH]2)cc1OC` reads 86%; that for `Cc1ccc(S(=O)(=O)NC(=O)n2cc(-c3ccncc3)c(-c3ccc(Cl)c(O)c3)n2)cc1`, 65%; that for `COC(=O)C1CCCN1C(=O)[C@@H]1CCCN1C(=O)[C@H](Cc1c[nH]c2ccccc12)NC(=S)Nc1cc(C(F)(F)F)cc(C(F)(F)F)c1` (stereo not given in full), 81.7%.

Another assay has as its system MDA-MB-231 breast. The description is as above. To be noted: 10 µM unless noted.
Regarding `Cc1nc2cncc(C#Cc3cncc(C(=O)Nc4ccc(CN5CCN(C)CC5)c(C(F)(F)F)c4)c3)c2nc1C`, the growth is -49.4% (active).
On the same count and under the same terms, the result for `CCN(CC)CCC(CNc1c2ccc(Cl)cc2nc2ccc(OC)cc12)c1ccccc1` (stereo not given) reads -46.1% (active); that for `Cc1csc(NC(c2ccc(Br)cc2)c2c(C)nc3ccccn23)n1` (stereo not given), 84%.
Still for that read-out and setting: the result for `O=C(NCCCNc1nccc(-n2ccc3cccnc32)n1)c1c(F)cccc1F` reads 95.5%; that for `COc1ccc(/C=C\c2cc(OC)c(OC)c(OC)c2)cc1OC(=O)c1cccc(Cn2cc(CCOC(=O)c3cccc(Cn4nnc5c4C(=O)c4ccccc4C5=O)c3)nn2)c1`, 21.6%.
Still for that read-out and setting: the result for `O=C(Nc1ccc(NCCN2CCOCC2)nc1)c1ccc([N+](=O)[O-])cc1` reads 103%; that for `CCOC(=O)C1C(=O)C=C(c2ccc(OC)cc2)CC1c1sc(N(C)Cc2ccccc2)nc1Cl` (stereo not given), 68.3%.
Turning to `NC(=S)N/N=C(/CCN1CCCC1)CC(C1=C(O)C2=CCCCC2OC1=O)c1ccccc1` (stereo not given), the growth was 70.4%.
Still for that read-out and setting: the result for `O=C(NNC(=O)N1c2ccccc2C=Cc2ccccc21)c1ccccc1` reads 111%.
On the same count and under the same terms, the result for `Cc1ccc(S(=O)(=O)n2cc(C(=O)C(=O)Nc3ccncc3)c3ccccc32)cc1` reads 42.9%.
For the molecule `COc1ccc(C2=C(c3cc(OC)c(OC)c(OC)c3)C(=O)CC2)cc1`, the growth is 17.2%.
Still for that read-out and setting: the result for `Cn1ccc(Nc2nccc(Oc3ccc(C(=O)Nc4cccc(F)c4)c(Cl)c3)n2)c1` reads 99%; that for `CCOc1cc2c(Cl)ncnc2c(OCC)c1OCC`, 77.7%.
The same measure, in the same setting: the result for `NC(N)=Nc1nc2ccccc2o1` reads 103%.
Turning to `CC(C)CC1NC(C)(C)CO1` (stereo not given), the growth was 106%.
On to `COc1cc(/C=N\NC(=O)CN2CCN(c3cc4c(cc3F)c(=O)c(C(=O)N/N=C/c3cc(OC)c(OC)c(OC)c3)cn4C3CC3)CC2)cc(OC)c1OC`, for which the growth is -16.1% (active).
The same measure, in the same setting: the result for `COc1ccc(-c2nc3sc(-c4cc(OC)c(OC)c(OC)c4)nn3c2/C=C2/C(=O)Nc3ccc(F)cc32)cc1` reads -31% (active); that for `Nc1cccc(-c2nc3sccn3c2-c2ccnc(NCCNS(=O)(=O)c3ccc(C(F)(F)F)cc3)n2)c1`, 46%.
The same measure, in the same setting: the result for `COc1ccc(-c2ccc(-c3ccc(C(=N)N)s3)s2)cc1Cl` reads -42.3% (active).
Still for that read-out and setting: the result for `NC(=O)c1c(NC(=S)Nc2ccc(OC(F)(F)F)cc2)sc2c1CCC1(C2)OCCO1` reads 98.9%.
Take `COc1ccc2[nH]c(C(=O)OCc3ccc4c(Cl)cc(Cl)c(O)c4n3)cc2c1`: the growth was -75.9% (active).
Same read-out and setting: the result for `CCO/C=N/C1=C(C#N)C(c2ccc(Cl)cc2)c2c(c3ccccc3n(C)c2=O)O1` (stereo not given) reads 51.2%.
Same read-out and setting: the result for `COc1ccc(S(=O)(=O)Nc2cc(/C=C\c3cc(OC)c(OC)c(OC)c3)cc(OC)c2OC)cc1` reads 21%; that for `CCCCNC(=O)Oc1ccc(/C(=C(\C)c2ccccc2)c2ccc(OCCN(CC)CC)cc2)cc1`, 103%; that for `COc1ccc(S(=O)(=O)n2cc(C(=O)C(=O)Nc3ccncc3)c3ccccc32)cc1F`, 57.1%.
On the same count and under the same terms, the result for `CC(C)(C)n1cc(-c2ccnc(NCCCNS(=O)(=O)c3ccc(Br)cc3)c2)c(-c2cccc(O)c2)n1` reads 8.91% (active); that for `O=Nc1c(-c2cccc([N+](=O)[O-])c2)nc2ncccn12`, 111%.
`O=C1/C(=C/c2ccc([N+](=O)[O-])cc2)CN(C(=O)CCN2CCC(=NO)CC2)C/C1=C\c1ccc([N+](=O)[O-])cc1`: the growth is -69.1% (active).
`CCOC(=O)C1=C(C)NC(C)=C(C(=O)OCC)C1(C)C`: the growth is 98.8%.
The same measure, in the same setting: the result for `CCCCN(CCCC)C(=N)c1ccnc2ccccc12` reads 119%.
Consider `C1=Cc2ccccc2N(c2nnc(-c3ccccc3)o2)c2ccccc21`, for which the growth was 85.5%.
Still for that read-out and setting: the result for `CCCCCCCCCCCCCCCCCCNC(=O)[C@H]1CSC(c2ccc(OC)cc2O)N1` (stereo not given in full) reads 38.1%.
Still for that read-out and setting: the result for `COc1ccc(C(=O)c2cc(OC)c3c(c2)OCO3)cc1O` reads 16.4%.
Still for that read-out and setting: the result for `COc1ccc(-c2cc(-c3ccccc3)nc(SCCCC(=O)NO)n2)cc1OC` reads 6.56% (active).
`CCOC(=O)C1CCNC(=O)C1=O` (stereo not given): the growth was 106%.
The same measure, in the same setting: the result for `COc1ccc(Nc2[nH]n3c(=O)cc(-c4ccccc4)nc3c2C(=O)Nc2ccc(C)cc2)c(OC)c1` reads 86.2%; that for `COc1ccc(-c2cn(-c3cccc(C(=O)/C=C/c4cc(OC)c(OC)c(OC)c4)c3)c(=O)[nH]2)cc1OC`, 72.1%.
Same read-out and setting: the result for `Cc1ccc(S(=O)(=O)NC(=O)n2cc(-c3ccncc3)c(-c3ccc(Cl)c(O)c3)n2)cc1` reads 89.8%; that for `COC(=O)C1CCCN1C(=O)[C@@H]1CCCN1C(=O)[C@H](Cc1c[nH]c2ccccc12)NC(=S)Nc1cc(C(F)(F)F)cc(C(F)(F)F)c1` (stereo not given in full), 14.4%.
